The values below come from PubChem BioAssay (NCATS).

The target in experiment [1] is Rap guanine nucleotide exchange factor 3 (Homo sapiens) (UniProt O95398). Description: Confirmatory qHTS for antagonist of cAMP-regulated guanine nucleotide exchange factor 3 (EPAC1) (AID 1645880). Also: nearly all actives have a fitted effect of over 55% in size. Also: potency is read from the fitted curve at half-maximal effect. The gist of the method:
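Released BODIPY-GDP fluoresces less than Rap1-bound BODIPY-GDP; the signal is followed at 480/540 nm at 5-min intervals over 30 min, after 5 min at room temperature. Reactions contain 100 nM EPAC1, 250 nM RAP1B-BODIPY-GDP and 50 uM GDP; results are normalized to ATA and DMSO.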
On the technique in general: Quantitative high-throughput screening tests each substance at several concentrations.

The target is the same in experiment [2]. Description: Confirmatory qHTS for agonist of cAMP-regulated guanine nucleotide exchange factor 3 (EPAC1) (AID 1645881).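 Also: EPAC1 catalysed release of BODIPY-GDP from Rap1B seen as fluorescence loss; 100% = effect of cAMP agonist control; nearly all actives have a fitted effect of over 75% in size.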
Experiment [3] addresses Rap guanine nucleotide exchange factor 4 (Homo sapiens) (UniProt Q8WZA2). Put plainly: Confirmatory qHTS for agonist of cAMP-regulated guanine nucleotide exchange factor 4 (EPAC2) (AID 1645884).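 Also: nucleotide exchange releases bodipy-GDP from Rap1 and this lowers its fluorescence; % is scaled to controls: 0 for no effect and ±100 for the full control effect; nearly all actives have a fitted effect of over 65% in size.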
For experiment [4] the target is unchanged. Description: Confirmatory qHTS for antagonist of cAMP-regulated guanine nucleotide exchange factor 4 (EPAC2) (AID 1645885). Also: nearly all actives have a fitted effect of over 25% in size. Also: potency is read from the fitted curve at half-maximal effect. As to activity change, negative = inhibition: % is scaled to controls: 0 for no effect and ±100 for the full control effect.
Experiment [5] concerns the target Rap guanine nucleotide exchange factor 3 (Homo sapiens) (UniProt O95398). Put plainly: Counterscreen qHTS for antagonist of cAMP-regulated guanine nucleotide exchange factor 3 (EPAC1) (AID 1645888). Also: % of control where 0% means no effect. In short, it runs like this:
(§1)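 Rap1B-BODIPY-GDP 250 nM + GDP 50 uM; cpds 7-pt, final 9.74 nM–152 uM (activator mode) or from 7.32 nM upwards (inhibitor mode); RT; FI 480/540 nm at 5 and 30 min, then ± cAMP, reread.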

The target is the same in experiment [6]. Put plainly: Counterscreen qHTS for agonist of cAMP-regulated guanine nucleotide exchange factor 3 (EPAC1) (AID 1645889). Also: % of control where 0% means no effect; nearly all actives have a fitted effect of over 40% in size. The gist of the method:
as §1
For orientation: Counterscreens check selectivity or assay interference.

Records with an inconclusive call do not appear. A number with no mark means an inactive call. Active and inactive are the calls of the source. Calls follow the shape of the dose curve; as a rule, active = well fitted curve in the direction sought with a large enough effect; inconclusive = small, poorly fitted or top-dose-only effect, or another doubt; inactive = no such curve, though single readings can be large; an effect the other way counts as inactive or inconclusive.

Sequence of Rap guanine nucleotide exchange factor 4 (Homo sapiens) (Q8WZA2 whole entry, looked up): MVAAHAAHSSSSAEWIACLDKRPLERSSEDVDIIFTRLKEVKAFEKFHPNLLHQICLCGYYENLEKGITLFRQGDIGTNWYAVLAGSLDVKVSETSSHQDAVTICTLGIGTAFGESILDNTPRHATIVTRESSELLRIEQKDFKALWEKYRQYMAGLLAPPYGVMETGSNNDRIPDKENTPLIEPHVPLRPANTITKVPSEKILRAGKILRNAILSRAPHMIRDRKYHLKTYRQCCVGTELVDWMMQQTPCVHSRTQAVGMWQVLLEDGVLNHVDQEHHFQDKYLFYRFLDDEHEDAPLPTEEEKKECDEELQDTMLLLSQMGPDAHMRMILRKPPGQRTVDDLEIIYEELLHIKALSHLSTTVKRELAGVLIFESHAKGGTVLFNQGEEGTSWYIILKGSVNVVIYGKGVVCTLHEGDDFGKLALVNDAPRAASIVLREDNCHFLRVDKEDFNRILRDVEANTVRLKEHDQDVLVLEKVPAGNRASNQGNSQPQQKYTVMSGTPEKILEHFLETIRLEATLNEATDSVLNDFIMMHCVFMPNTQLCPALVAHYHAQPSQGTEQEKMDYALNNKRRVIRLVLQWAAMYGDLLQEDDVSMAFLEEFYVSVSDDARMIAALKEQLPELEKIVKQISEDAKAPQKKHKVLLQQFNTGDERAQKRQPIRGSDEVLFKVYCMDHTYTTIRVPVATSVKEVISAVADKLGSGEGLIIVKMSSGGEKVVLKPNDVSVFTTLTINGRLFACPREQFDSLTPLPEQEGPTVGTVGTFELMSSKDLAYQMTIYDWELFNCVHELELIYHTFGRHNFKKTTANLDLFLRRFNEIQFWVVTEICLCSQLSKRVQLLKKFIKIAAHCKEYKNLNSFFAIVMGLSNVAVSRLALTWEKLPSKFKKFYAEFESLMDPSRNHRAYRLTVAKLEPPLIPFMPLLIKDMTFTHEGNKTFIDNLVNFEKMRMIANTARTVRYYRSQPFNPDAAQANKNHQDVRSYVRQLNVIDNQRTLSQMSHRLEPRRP
Sequence of Rap guanine nucleotide exchange factor 3 (Homo sapiens) (O95398 whole entry, looked up): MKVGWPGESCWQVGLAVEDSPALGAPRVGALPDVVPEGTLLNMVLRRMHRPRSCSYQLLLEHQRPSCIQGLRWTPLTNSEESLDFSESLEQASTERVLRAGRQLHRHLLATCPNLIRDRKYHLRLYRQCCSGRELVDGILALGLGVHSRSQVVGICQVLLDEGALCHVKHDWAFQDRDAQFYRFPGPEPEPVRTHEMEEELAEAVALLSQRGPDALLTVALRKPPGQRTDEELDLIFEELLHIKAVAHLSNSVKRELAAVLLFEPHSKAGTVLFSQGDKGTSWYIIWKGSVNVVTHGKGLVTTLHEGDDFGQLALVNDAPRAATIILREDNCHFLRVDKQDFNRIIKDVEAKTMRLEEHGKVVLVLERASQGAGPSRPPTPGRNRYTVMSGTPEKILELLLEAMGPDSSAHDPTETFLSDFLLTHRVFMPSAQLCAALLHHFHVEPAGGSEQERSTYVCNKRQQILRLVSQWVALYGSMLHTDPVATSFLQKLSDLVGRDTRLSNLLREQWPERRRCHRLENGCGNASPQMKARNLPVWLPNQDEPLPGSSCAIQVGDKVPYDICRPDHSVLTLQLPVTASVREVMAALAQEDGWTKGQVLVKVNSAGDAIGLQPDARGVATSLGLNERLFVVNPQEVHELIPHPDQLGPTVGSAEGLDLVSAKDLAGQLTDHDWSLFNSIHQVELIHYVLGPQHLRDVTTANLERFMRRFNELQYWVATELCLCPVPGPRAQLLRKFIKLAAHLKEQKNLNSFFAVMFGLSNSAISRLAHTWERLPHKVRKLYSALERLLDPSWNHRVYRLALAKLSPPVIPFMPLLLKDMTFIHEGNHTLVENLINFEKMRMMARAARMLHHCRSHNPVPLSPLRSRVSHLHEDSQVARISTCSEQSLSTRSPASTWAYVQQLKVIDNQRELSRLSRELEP

With `Cc1c(C(=O)N2CCCCC2)oc2ccc(Br)cc12`, the Potency entry in experiment [1], in experiment [2], in experiment [3], in experiment [4], in experiment [5] and in experiment [6] was “inactive” each time.
Consider `Cc1cccc(-c2nc(SCC(=O)Nc3cccc(C(F)(F)F)c3)n3[nH]c(=O)cc3n2)c1`, for which the Potency in experiment [1] is 84.9 µM (active). In addition, the Potency entry in experiment [2], in experiment [3], in experiment [4], in experiment [5] and in experiment [6] was “inactive” in each case.
As to `COC1=CC(=O)c2c(ccc3ncnc(N)c23)C1=O`, the values for the Potency in experiment [1] and in experiment [4] were 19 µM (active) and 26.9 µM (active), respectively. The Potency entry in experiment [2], in experiment [3], in experiment [5] and in experiment [6] was “inactive” each time.
For `O=C1NN(c2cccc(Br)c2)C(=O)/C1=C\c1ccccc1`, in experiment [1], the Potency is 33.8 µM (active). Besides, the Potency entry in experiment [2], in experiment [3], in experiment [4], in experiment [5] and in experiment [6] was “inactive” each time.
For `CC1CC(C)CN(C(=O)c2cccc(S(=O)(=O)Nc3cc(C(F)(F)F)ccc3Cl)c2)C1` (stereo unspecified), in experiment [1], the Potency was 13.5 µM (active). Also, the Potency entry in experiment [2], in experiment [3], in experiment [4], in experiment [5] and in experiment [6] was “inactive” throughout.
As to `Cc1cc(C)c(C(=O)c2cccs2)c(C)c1`, the Potency result in experiment [1], in experiment [2], in experiment [3], in experiment [4], in experiment [5] and in experiment [6] was “inactive” throughout.
For the compound `O=C(c1ccc(Cl)cc1)C(CN1CCCCC1)c1ccccc1` (stereo unspecified), the Potency in experiment [1] was 37.9 µM (active). Further, the Potency result in experiment [2], in experiment [3], in experiment [4], in experiment [5] and in experiment [6] was “inactive” throughout.
In the case of `Cc1cccc(NC(=O)c2c(NC(=O)C(F)(F)F)sc3c2CCCCC3)c1`, in experiment [1], the Potency was 42.6 µM (active). In addition, the Potency entry in experiment [2], in experiment [3], in experiment [4], in experiment [5] and in experiment [6] was “inactive” each time.
Take `Cc1ccc(NC(=O)CN2C(=O)N/C(=C/c3ccccc3OCc3cccc(C(=O)O)c3)C2=O)cc1`: in experiment [1], the Potency is 31.6 µM (active). Also, the Potency result in experiment [2] and in experiment [4] was “inactive” throughout. Further, the activation in experiment [3] is -10.8% [at 17.1 µM, percent relative to cAMP agonist control]; in experiment [6], 5.98% [at 30.8 µM]. Besides, the activity change, negative = inhibition in experiment [5] was -1.86% [at 30.8 µM].
Consider `Cc1noc(C)c1CSc1ncnc2sc(C)c(C)c12`, for which the Potency result in experiment [1], in experiment [2], in experiment [3], in experiment [4], in experiment [5] and in experiment [6] was “inactive” throughout.
In the case of `COCOCCn1cc(CN2CCS(=O)(=O)N(Cc3ccc(-c4ccc(Cl)cc4)cc3)C(CC(C)C)C2=O)nn1` (stereo unspecified), the Potency entry in experiment [1], in experiment [2], in experiment [3], in experiment [4], in experiment [5] and in experiment [6] was “inactive” each time.
Turning to `COc1ccccc1CCc1nnc(CCC(=O)N(C)Cc2cccc3ncccc23)o1`, the Potency result in experiment [1], in experiment [2], in experiment [3], in experiment [4], in experiment [5] and in experiment [6] was “inactive” throughout.
Regarding `O=c1cc(-c2ccccc2)nc2c(-c3ccccc3)c(C(F)(F)F)[nH]n12`, the values for the Potency in experiment [1] and in experiment [4] were 42.6 µM (active) and 16.9 µM (active), respectively. The Potency result in experiment [2], in experiment [3], in experiment [5] and in experiment [6] was “inactive” each time.
For the compound `Cc1cccc(NC(=S)NC(=O)c2oc3ccccc3c2C)n1`, the Potency entry in experiment [1], in experiment [2], in experiment [3], in experiment [4], in experiment [5] and in experiment [6] was “inactive” throughout.
For the compound `Cc1c(OC(C)C(=O)NC(Cc2c[nH]c3ccc(O)cc23)C(=O)O)ccc2c1oc(=O)c1ccccc12` (stereo unspecified), the Potency in experiment [1] is 13.5 µM (active). Also, the Potency entry in experiment [2], in experiment [3], in experiment [4], in experiment [5] and in experiment [6] was “inactive” in each case.
As to `NC(=O)c1sc(=S)n2c1[nH]c(=O)c1sccc12`, the Potency in experiment [1] is 16.9 µM (active). The Potency entry in experiment [2], in experiment [3], in experiment [4], in experiment [5] and in experiment [6] was “inactive” in each case.
Take `O=C(O)CN1C(=O)/C(=C\c2cccc(OCc3ccccc3F)c2)SC1=S`: the figures for the Potency in experiment [1] and in experiment [4] were 42.6 µM (active) and 84.9 µM (active), respectively. Further, the Potency entry in experiment [2], in experiment [3], in experiment [5] and in experiment [6] was “inactive” in each case.
As for `COc1cc(/C=C2\SC(=S)N(NS(=O)(=O)c3ccc(C)cc3)C2=O)cc(OC)c1OC`, the Potency was 26.9 µM (active) in experiment [1] and 33.8 µM (active) in experiment [4]. Besides, the Potency result in experiment [2], in experiment [3], in experiment [5] and in experiment [6] was “inactive” each time.
For the compound `O=C(N/N=C/c1cc(Br)c(O)c(Br)c1)c1cc2c(ccc3ccccc32)o1`, in experiment [1], the Potency was 39.8 µM (active). Moreover, the Potency result in experiment [2] and in experiment [4] was “inactive” throughout. Besides, the activation in experiment [3] was -5.24% [at 17.1 µM, percent relative to cAMP agonist control]; in experiment [6], 1.28% [at 30.8 µM]. Moreover, the activity change, negative = inhibition in experiment [5] was -6.71% [at 30.8 µM].
With `CCOC(=O)C1CCCCN1Cc1cn(C)nc1-c1ccccc1F` (stereo unspecified), the Potency result in experiment [1], in experiment [2], in experiment [3], in experiment [4], in experiment [5] and in experiment [6] was “inactive” throughout.
For the compound `Cc1nnc(N/N=C\c2ccc(-c3ccccc3[N+](=O)[O-])o2)n1N`, the Potency entry in experiment [1], in experiment [2] and in experiment [4] was “inactive” each time. In addition, the activation in experiment [3] is 4.31% [at 17.1 µM, percent relative to cAMP agonist control]; in experiment [6], 36.2% [at 30.8 µM]. For the same compound, the activity change, negative = inhibition in experiment [5] is 7.63% [at 30.8 µM].
